Screening data deposited in PubChem by National Center for Advancing Translational Sciences (NCATS).
Most compounds without a hit are left out; they make up all but 2.8% or so of the library.
Pol beta inh: inhibitors of human DNA polymerase beta | 340,000 tested, 1.3% active | Pol beta primer extension/strand displacement, fluorescence kinetic | P06746 | Potency, µM (doses to about 114 µM), for inactives: top-dose activity change, negative = inhibition, hits mostly inhibitors; further: potency means the concentration at half of the fitted maximal effect; on the % scale 0 is the no-effect control and ±100 the full control effect
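Pol beta (10 nM) and compounds were preincubated 15 min at room temperature, then 50 nM substrate (final) started primer extension/strand displacement. Reads were taken at 0 and 10 min; concentration-response data were fitted to a four-parameter Hill equation.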
POLK inh: DNA polymerase kappa (human) inhibition; purified Pol kappa, fluorescent DNA synthesis assay, 10 min; Potency, µM (top dose mostly 107 µM), inactives show at the highest dose activity, negative = inhibition, most hits filed as inhibitors; 400,000 tested, 0.53% active; further: potency means the concentration at half of the fitted maximal effect; on the % scale 0 is the no-effect control and ±100 the full control effect
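Pol kappa 10 nM + cpd, 15 min RT; start w/ substrate 50 nM final; fluorescence kinetic read, 0 and 10 min. Neg ctrl: buffer, no enzyme.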
PI5P4Ka inh: PI5P4K alpha (human) kinase inhibition | P48426 | PI5P4Kalpha enzyme, ADP-Glo luminescence, 60 min; active compounds read low | max response, % | 330,000 tested, 1.2% active; active means max response of -50% or lower; inconclusive means between -30% and -50%; inactive means -30% or higher; further: value at the top dose of about 77 µM; on the % scale 0 is the no-effect control and ±100 the full control effect
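Compounds were pin-transferred onto PI5P4Kalpha and substrate in HEPES pH 7.4 buffer with EGTA, CHAPS and 5% DMSO. ATP (5 microM final) started the reaction, which ran 60 minutes at room temperature before ADP-Glo detection.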
POLI inh: blocks human DNA polymerase iota activity; Q9UNA4; Pol iota fluorescent replication assay, 10 min; Potency, µM (series often up to 115 µM), for inactives: at the highest dose activity, negative = inhibition, actives largely listed as inhibitors; 390,000 tested, 1% active; AID 588590; further: potency means the concentration at half of the fitted maximal effect
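Fluorescent replication assay read twice, at 0 min and 10 min after adding 50 nM (final) substrate. Enzyme (10 nM) and compounds were first incubated 15 min at room temperature; enzyme-free buffer wells were negative controls.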
Pol eta inh: blocks human DNA polymerase eta activity; Q9Y253; recombinant Pol eta, fluorescent DNA replication assay; Potency, µM (series often up to 114 µM), inactives show top-dose activity change, negative = inhibition, most hits filed as inhibitors; 390,000 tested, 1.2% active; AID 588591; further: potency means the concentration at half of the fitted maximal effect; on the % scale 0 is the no-effect control and ±100 the full control effect
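Fluorescent replication assay: 50 nM final substrate added after a 15 min room-temperature compound preincubation with 10 nM enzyme. Signal taken at 0 min and again at 10 min.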
WRN inhibitor: blocks human WRN helicase; WRN helicase unwinding, fluorescent forked duplex, kinetic; Potency, µM (series often up to 114 µM), for the others: top-dose activity change, negative = inhibition, most hits filed as inhibitors; 360,000 tested, 0.46% active; AID 651768; further: potency means the concentration at half of the fitted maximal effect; on the % scale 0 is the no-effect control and ±100 the full control effect; nearly all actives have a fitted effect of over 55% in size
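Primary qHTS, 1536-well format. 20 nM WRN + compound, 15 min RT; start with 100 nM forked fluorophore/quencher duplex, 2 mM ATP (final); kinetic read ex 525/em 598 nm.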
Active calls of the source: *; ? = inconclusive; . = no result shown; [ ] = dose if it differs, or a comment. Unless noted, the call rests on the fitted dose curve; in most records, active means well fitted curve in the direction sought with a large enough effect; inconclusive means small, poorly fitted or top-dose-only effect, or another doubt; inactive means no such curve, though single readings can be large; an effect the other way counts as inactive or inconclusive.

SMILES	Pol beta inh	POLK inh	PI5P4Ka inh	POLI inh	Pol eta inh	WRN inhibitor
COC(=O)c1cc(C(=O)OC)cc(-n2c(C)cc(C=O)c2C)c1	7%	-7%	-5	65%	-20%	-3%
O=c1c(OC2OC(CO)C(O)C(O)C2OC2OC(CO)C(O)C(O)C2OC2OC(CO)C(O)C(O)C2O)c(-c2ccc(O)c(O)c2)oc2cc(O)cc(O)c12 (centres undefined)	?	56µM*	-2	50µM*	?	-7%
CC(=O)c1sc(C(=O)O)c(-c2ccco2)c1-c1ccco1	20µM*	45µM*	?	?	22µM*	-36%
O=C1CC(c2ccc3c(c2)OCO3)c2cc(O)ccc2O1 (centres undefined)	.	32µM*	.	.	.	.
COC(=O)c1ccc2cc(OC)c(OC)cc2c1	.	.	1	.	-2%	-8%
O=C1NCCN1c1ncc([N+](=O)[O-])s1	.	-7%	1	-2%	-8%	6%
Cn1c(=O)[nH]c(=O)c2c1nc(SCC(=O)O)n2CCc1ccccc1	8%	1%	-57*	7%	-11%	-2%
COc1cc(OC)c2c(-c3ccccc3)cc(=O)oc2c1C(CC(=O)N1CCCC1)c1ccc2c(c1)OCO2 (centres undefined)	50µM*	?	-9	79µM*	2%	-12%
COC(=O)NCc1c(C)nn(-c2ccccc2)c1-n1cccc1	14%	-12%	.	10%	-12%	.
CC(C)(C)OC(=O)N1CCC(c2cc(=O)n3[nH]cc(C(=O)Nc4ccc(F)c(Cl)c4)c3n2)CC1	-21%	-11%	10	?	-1%	-2%
Oc1c(Br)cc(Br)cc1/C=N/c1nc2c(s1)CCCC2	.	79µM*	-54*	?	?	?
CCN1C(=O)[C@@H]2[C@@H]3CN(S(=O)(=O)c4ccc(C)cc4)[C@@H](c4ccccc4)[C@@H]3C(=O)C[C@@H]2C1=O	.	.	0	.	.	-5%
O=c1[nH]c2cc3c(cc2cc1CN(Cc1cccnc1)Cc1nnnn1Cc1ccco1)OCCO3	40µM*	89µM*	.	16µM*	?	56µM*
O=[N+]([O-])c1ccc(/C=N/Nc2ccnc3cc(Cl)ccc23)o1	?	-22%	?	?	?	-11%[11.6 µM]
Cc1nnc(N/N=C\c2ccc(-c3cccc(C(=O)O)c3)o2)n1N	?	?	?	2.5µM*	?	-28%
Cc1ccc(NC(=O)CSc2nnc3[nH]c(=O)cc(-c4ccccc4)n23)cc1Cl	40µM*	-3%[60.1 µM]	.	0%	-7%	.
CCOC(=O)N/N=C/c1cc(OC)c(O)c(OC)c1	?	-12%	-3	21%	-12%	5%
COc1ccc2[nH]c(O)c(N=NC(=O)Cc3cccs3)c2c1	?	-40%	-69*	?	32µM*	-2%[11.6 µM]
CN(C)Cc1ccccc1-c1nc(NC2CCNCC2)c2ccccc2n1	.	14µM*	.	.	.	.
N#C/C(=C\c1ccc(Cl)c([N+](=O)[O-])c1)c1ccccn1	-16%	1%	2	77%	-18%	-14%
O=C(/C=C/c1ccccc1)NCc1ccco1	-2%	-6%	0	30%	-12%	-4%
Oc1ccc(/C=N/n2c(-c3ccccc3)n[nH]c2=S)cc1Br	2%	-5%	-53*	-12%	-17%	4%
COc1cccc(/C=C2\Oc3cc(OCC(=O)N4Cc5ccccc5C[C@H]4C(=O)O)ccc3C2=O)c1	2%	-31%	?	?	50µM*	-9%[11.6 µM]
C#CCOCCOCCOCCNc1nc(N2CCN(C(=O)CCCCCCCCCCNC(=O)[C@@H](CCSC)n3cc(CCO)nn3)CC2)nc(N2CCN(C(=O)CCCCCCCCCCNC(=O)[C@H]([C@@H](C)CC)n3cc(CCCCN=C(N)N)nn3)CC2)n1	.	-22%	-73*	?	79µM*	?
O=C(NCCCN1CCOCC1)c1sc2cc(Cl)ccc2c1Cl	23%	-11%	-6	86%	4%	-3%
CCCOc1ccc(-c2nonc2NC(=O)c2ccco2)cc1OCCC	-14%	-1%	.	-13%	-8%	.
Cc1ccnc2ccc(I)cc12	.	-1%	.	46%	.	.
